# VACV Venus inh = qHTS for Stage-Specific Inhibitors of Vaccinia Orthopoxvirus: Venus Reporter Primary qHTS. Vaccinia virus Venus reporter expression, fluorescence. Potency, µM (highest dose often 36.5 µM), for inactives: at the highest dose activity change, negative = inhibition, usual class: inhibitors. actives 0.46% (n = 330,000). AID 720580, 2013; calls by dose curve; tested in A549 cells; also: potency is read from the fitted curve at half-maximal effect; nearly all actives have a fitted effect of over 30% in size
# MARV entry inh = qHTS for inhibitors of binding or entry into cells for Marburg Virus; Marburg virus pseudotyped entry inhibition, cell reporter; AID 540276, 2011; actives 1.8% (n = 300,000); Potency, µM (highest dose often 37.8 µM), inactives show at the highest dose activity change, negative = inhibition, usual class: inhibitors; calls by dose curve; tested in HEK293 cells; also: potency is read from the fitted curve at half-maximal effect
# HCMV inh = qHTS Assay for inhibitors of the human cytomegalovirus (HCMV); HFF cells, HCMV-luciferase reporter, 72 h; stronger effect = lower value; activity change, negative = inhibition, % at 57.5 µM; actives 4.5% (n = 410,000); in the data active = activity change below about -60%; inconclusive = no clear call, values can overlap the other calls; inactive = above about -39%
#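 Screen run at 2 compound doses on HFFs infected with reporter HCMV, MOI 1 PFU/cell. Luciferase activity from cell lysates at 72 h post infection gave inhibition relative to buffer-only and Salinomycin wells.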
# HCV inhibitor = qHTS Assay for Inhibitors of Hepatitis C Virus (HCV). Huh7.5.1 HCVcc-Cre infection, luciferase reporter, 44 h. Potency, µM (series often up to 41.8 µM), for the others: at the highest dose activity change, negative = inhibition, actives largely listed as inhibitors. actives 3.4% (n = 340,000); active = well fitted inhibition curve with a large enough effect; inconclusive = small, poorly fitted or top-dose-only effect, or another doubt; inactive = no such curve, though single readings can be large or run the other way; also: potency is read from the fitted curve at half-maximal effect
#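 Infectious HCV cell culture screen: compound-treated cells (1,000/well, pre-plated 4 h) are infected with HCVcc-Cre at roughly 0.5 moi and grown 44 h. Infection is quantified by luciferase signal after 15 min substrate incubation at room temperature.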
# Vaccinia mCherry = qHTS for Stage-Specific Inhibitors of Vaccinia Orthopoxvirus: mCherry Reporter Primary qHTS; Potency, µM (doses to about 36.5 µM), inactives show top-dose activity change, negative = inhibition, actives largely listed as inhibitors; Vaccinia virus mCherry reporter infection, fluorescence; actives 0.63% (n = 310,000); calls by dose curve; tested in A549 cells; also: potency is read from the fitted curve at half-maximal effect; nearly all actives have a fitted effect of over 35% in size
# Lassa entry inh = qHTS for Inhibitors of binding or entry into cells for Lassa Virus; actives 1.2% (n = 300,000); Potency, µM (series often up to 37.9 µM), for inactives: at the highest dose activity change, negative = inhibition, hits mostly inhibitors; AID 540256, 2011; Lassa virus pseudotype entry inhibition, cell reporter; calls by dose curve; tested in HEK293 cells; also: potency is read from the fitted curve at half-maximal effect; nearly all actives have a fitted effect of over 50% in size
# Active calls of the source: *; i = inactive; ? = inconclusive; . = no result shown; [ ] = another dose, or the depositor's remark. A selection: hits, their analogues and other compounds. The true share with any hit is near 7.8%. % is scaled to controls: 0 for no effect and ±100 for the full control effect.
SMILES,VACV Venus inh,MARV entry inh,HCMV inh,HCV inhibitor,Vaccinia mCherry,Lassa entry inh
COc1ccc(-c2cn3c(n2)sc2cc(C(=O)N4CCCCC4)ccc23)cc1,-19%,.,.,.,-19%,-21%[46.1 µM]
CC[C@H](C)[C@@H](C(=O)NCCCCCCCCCCC(=O)N1CCN(C(=O)OC(C)(C)C)CC1)n1cc(CCCCCNC(=O)OC(C)(C)C)nn1,?,.,-69*,?,?,.
CCOC(=O)c1cc(-c2ccccc2)nc2c1c(C)nn2-c1ccccn1,?,?,-8,10µM*,.,-22%
CC(=O)Nc1ccc(Sc2ccc([N+](=O)[O-])o2)cc1,-3%,?,-98*,?,-30%,?
O=C(Cc1nc(-c2ccc([N+](=O)[O-])cc2)cs1)Nc1ccccc1,.,4%,-92*,-14%,.,-2%
COc1cc2ncnc(NCc3ccc(Cl)cc3)c2cc1OC,.,.,-78*,-18%,.,.
Cc1cccc(N2CCN(C(=O)C(C)n3nc(C)n4c(cc5occc54)c3=O)CC2)c1C (stereo not drawn),-21%,?,7,10µM*,-25%,3%[46.1 µM]
COCCn1c(C)cc(C(=O)CSc2nc(C)nc3sc4c(c23)CCC4)c1C,.,3.7µM*,-80*,10µM*,.,10µM*
CCOC(=O)c1c(NC(=O)C2c3ccccc3Oc3ccccc32)sc(C)c1CC,2%,-1%[46.1 µM],16,.,-1%,-15%[46.1 µM]
Cc1ccc(C)c(NC(=O)c2cc(-c3ccccc3)nn2-c2ccccc2)c1,-19%,11µM*,?,11µM*,-27%,?
COc1ccc(C)c2sc(N(Cc3cccnc3)C(=O)COc3ccccc3)nc12,-4%,.,?,.,-10%,8%[46.1 µM]
Cc1cc(O)c(C(=O)/C=C/c2ccccc2Br)c(=O)o1,6%,14%[46.1 µM],-87*,-16%,i,?
O=C(C1CCCCC1)N1C[C@@H](n2cc(-c3ccc(F)cc3)nn2)[C@@H](O)C[C@@H]1c1ccccc1,.,.,.,.,.,-2%[46.1 µM]
O=C(Nn1c(SCc2cccc([N+](=O)[O-])c2)nc2ccccc2c1=O)c1ccccc1,-7%,?,17,-10%,i,?
O=C(Nc1ccc(Cl)c(-c2nc3ccccc3o2)c1)c1cccc2c(Cl)cccc12,-5%,3%[46.1 µM],19,.,-6%,-28%[46.1 µM]
O=C(Cn1c(SCC(=O)Nc2ccc(F)cc2)nc2ccccc21)NCc1ccc(F)cc1,-7%,.,-34,.,-18%,?
CC(=O)OC1CC2(O)C3CCC4CC(O)CCC4(C)C3CCC2(C)C1C1=CC(=O)OC1 (stereo not drawn),?,?,-97*,?,35µM*,?
c1ccc(CNCCCNCCCCNCCCNCc2ccccc2)cc1,13µM*,?,-97*,?,13µM*,?
Cn1ncc2c(Nc3cccc(F)c3)ncnc21,-9%,.,6,.,i,-2%[46.1 µM]
Cc1c(NC(=S)N/N=C/C=C/c2ccc([N+](=O)[O-])cc2)c(=O)n(-c2ccccc2)n1C,-19%,4%,-103*,20%,i,2%
Cc1cc(Br)ccc1NC(=O)CCS(=O)(=O)c1cccc2nsnc12,-7%,12%[46.1 µM],-24,.,-2%,19%[46.1 µM]
COC(=O)c1ccc(NC(=O)c2c(-c3ccccc3)c(-c3ccccc3)nn(C)c2=O)cc1,-12%,-15%[46.1 µM],52,.,-10%,25%[46.1 µM]
O=C(NCc1ccc2c(c1)OCO2)c1ccc2c(c1)N(Cc1ccc(F)cc1)C(=O)c1ccccc1S2=O (stereo not drawn),5%,3%[46.1 µM],6,.,6%,16%[46.1 µM]
O=C(CCCCCn1c(=O)c2sccc2n(Cc2ccccc2Cl)c1=O)NCc1ccc2c(c1)OCO2,-25%,0%[46.1 µM],30,.,-25%,-4%[46.1 µM]
CC(C)(C)c1ccc(OCCCNC2CCCC2)cc1,-26%,6.3µM*,-10,?,-18%,?
O=C(NCc1ccco1)c1ccc(Cn2c(=O)c3ccccc3n(Cc3cccc(Cl)c3)c2=O)cc1,.,?,-34,?,.,-9%
CC(=O)OC1CC(OC2C(O)CC(OC3C(O)CC(OC4CCC5(C)C(CCC6C5CCC5(C)C(C7=CC(=O)OC7)C(O)CC65O)C4)OC3C)OC2C)OC(C)C1OC1OC(CO)C(O)C(O)C1O (stereo not drawn),0.28µM*,0.18µM*,-101*,?,0.28µM*,?
CCCCSCCCNC(=O)c1cn(CC)c2ccc(S(=O)(=O)N3CCCCCC3)cc2c1=O,-27%,0%[46.1 µM],2,.,-29%,-26%[46.1 µM]

# Source: PubChem BioAssay (National Center for Advancing Translational Sciences (NCATS))
